Inconclusive results are not listed. The source made the active and inactive calls. The call rests on the fitted dose curve; in most records, active means well fitted activation curve with a large enough effect in the signal ratio in the repeat runs (not every such curve was filed as active); inconclusive means weak or mixed curves, or effect the other way; inactive means flat fitted curve, though single readings scatter; the % refers to the signal ratio.

Chain of Bile acid receptor (Homo sapiens) (Q96RI1 whole entry, looked up): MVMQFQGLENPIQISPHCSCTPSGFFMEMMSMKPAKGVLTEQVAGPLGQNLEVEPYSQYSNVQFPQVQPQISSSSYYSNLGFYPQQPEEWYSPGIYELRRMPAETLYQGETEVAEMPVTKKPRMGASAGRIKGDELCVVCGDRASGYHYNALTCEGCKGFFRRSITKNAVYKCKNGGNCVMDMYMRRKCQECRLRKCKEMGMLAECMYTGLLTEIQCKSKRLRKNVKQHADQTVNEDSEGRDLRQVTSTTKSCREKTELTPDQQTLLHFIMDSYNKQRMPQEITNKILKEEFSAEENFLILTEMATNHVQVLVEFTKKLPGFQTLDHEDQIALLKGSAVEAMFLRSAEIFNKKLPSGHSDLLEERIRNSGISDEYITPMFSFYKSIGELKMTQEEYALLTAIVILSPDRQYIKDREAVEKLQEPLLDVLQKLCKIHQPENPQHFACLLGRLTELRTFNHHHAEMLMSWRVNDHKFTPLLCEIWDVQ

The target in this experiment is Bile acid receptor (Homo sapiens) (UniProt Q96RI1). The experiment can be described thus: qHTS assay to identify small molecule agonists of the farnesoid-X-receptor (FXR) signaling pathway (AID 743220). Particulars: HEK293T FXR-UAS-bla, beta-lactamase FRET ratio, 16 h; series mostly up to 62.6 µM. The text has this:
National Center for Advancing Translational Sciences [NCATS]
NIH Chemical Genomics Center [NCGC]
U.S. Environmental Protection Agency [EPA]
National Institutes of Environmental Health Sciences [NIEHS]
National Toxicology Program [NTP]
U.S. Food and Drug Administration [FDA]
The farnesoid-X-receptor (FXR), a nuclear hormone receptor, is highly expressed in liver, intestine, kidney and adrenal cortex. Natural ligands of FXR are the bile acids (Cholic acid, Chenodeoxy cholic acid etc). FXR is an important regulator of diverse metabolic pathways, including the bile acid homeostasis, lipid and glucose metabolisms. FXR regulates the expression of target genes by binding either as a monomer or as a heterodimer with the retinoid X receptor (RXR). Numerous studies have reported that FXR exerts protective function during cholestasis, diabetes, liver regeneration, and cancer. To identify compounds that activate FXR signaling, GeneBLAzer FXR-UAS-bla HEK 293T cell line (Invitrogen, Carlsbad, CA) containing a beta-lactamase reporter gene under the control of a UAS response element was used to screen the Tox21 10K compound library.
Tox21 Assay Protocol Summary:
FXR-bla cells were dispensed at 5000 cells/5uL/well in 1536-well black wall/clear bottom plates using a Multidrop Combi (Thermo Fisher Scientific, Waltham, MA) dispenser. After the assay plates were incubated at 37C and 5% CO2 for 5 h, 23 nL of compounds dissolved in DMSO, positive controls or DMSO only was transferred to the assay plate by a Pintool station (Kalypsys, San Diego, CA). The assay plates were incubated at 37C for 16 h. After 1 uL of LiveBLAzerTM B/G FRET substrate was added using a Bioraptr Flying Reagent Dispenser (FRD) workstation (Beckman Coulter, Indianapolis, IN), the plates were incubated at room temperature for 2 h, and fluorescence intensity was measured by an Envision plate reader (PerkinElmer, Shelton, CT).
For orientation: In qHTS, concentration-response curves come from the screen itself.
`COC(=O)c1ccc(C=O)cc1`: the outcome was inactive.
On to `COc1cc2c(c(OC)c1OC)-c1ccc(OC)c(=O)cc1[C@@H](NC(C)=O)CC2`, for which the result was inactive.
Consider `CC(C)=CCC/C(C)=C/CO`, for which the result was inactive.
For `O=C(OCc1ccccc1)c1ccccc1`, the outcome was inactive.
On to `Cn1cnc2c1c(=O)[nH]c(=O)n2C`, for which the result was inactive.
Regarding `CC(O)COc1ccccc1` (stereo not given), the outcome was inactive.
For `CC(C)(C)CC(C)(C)c1ccc(O)c(-n2nc3ccccc3n2)c1`, the result was inactive.
Next, `Oc1cccc(O)c1`: “inactive”; `C[C@]12CC[C@@H]3c4ccc(O)cc4C[C@@H](CCCCCCCCCS(=O)CCCC(F)(F)C(F)(F)F)[C@H]3[C@@H]1CC[C@@H]2O` (stereo not given in full): “inactive”; `O=c1c(-c2ccc(O)cc2)coc2cc(O)cc(O)c12`: “inactive”.
As for `Cc1c(N(C)C)c(=O)n(-c2ccccc2)n1C`, the entry is “inactive”.
For the compound `COc1ccccc1O`, the result was inactive.
Next, `CCOC(=O)C(C)(C)Oc1ccc(Cl)cc1`: “inactive”; `c1ccc2[nH]c(-c3cscn3)nc2c1`: “inactive”.
Next, `COc1cc(C=O)ccc1O`: “inactive”; `CC1=NN(c2ccccc2)C(=O)C1`: “inactive”.
Next, `C=CCOC(=O)CC(C)C`: “inactive”; `CC(=O)c1ccc(S(=O)(=O)NC(=O)NC2CCCCC2)cc1`: “inactive”; `CC(=O)CCC(C)C`: “inactive”.
For the compound `COC1=CC(=O)C[C@@H](C)[C@]12Oc1c(Cl)c(OC)cc(OC)c1C2=O`, the result was inactive.
For `C[C@]12C[C@H](O)[C@H]3[C@@H](CCC4=CC(=O)CC[C@@]43C)[C@@H]1CC[C@@H]2C(=O)CO`, the result was inactive.
Next, `O=C1CCCCCN1`: “inactive”; `COc1cc(O)c(C(=O)c2ccccc2)cc1S(=O)(=O)O`: “inactive”.
Regarding `CC(=O)/C=C/C1=C(C)CCCC1(C)C`, the result was inactive.
As to `Cc1cnc(NC(=O)C2=C(O)c3ccccc3S(=O)(=O)N2C)s1`, the result was inactive.
As for `O=C(O)CN(CC(=O)O)CC(=O)O`, the entry is “inactive”; as for `C[C@]12CC[C@@H]3c4ccc(O)cc4CC[C@H]3[C@@H]1CCC2=O`, “inactive”; as for `Cc1cccc2ccccc12`, “inactive”.
As for `CN(C)C=O`, the entry is “inactive”; as for `COc1ccc(C(=O)c2ccccc2)c(O)c1`, “inactive”.
As for `CCN1CCCC1=O`, the entry is “inactive”; as for `CC(C)CC(C)CC(O)CC(C)C` (stereo not given), “inactive”.
With `COC(=O)C1CCC(C(=O)OC)CC1` (stereo not given), the outcome was inactive.
Take `CCn1cc(C(=O)O)c(=O)c2ccc(C)nc21`: the outcome was inactive.
As for `CN(C)Cc1cc(CN(C)C)c(O)c(CN(C)C)c1`, the entry is “inactive”; as for `CCOCCO`, “inactive”; as for `Cc1ccc(O)c(-n2nc3ccccc3n2)c1`, “inactive”.
In the case of `CCCCC/C(C=O)=C\c1ccccc1`, the result was inactive.
As for `COCC(C)N` (stereo not given), the entry is “inactive”; as for `CCCCCCCCCCCCCCCCCC(=O)OCC(O)CO` (stereo not given), “inactive”.

The record behind these values is PubChem BioAssay (Tox21).
